# Test results: the supplement of paper PMC7057948, “A genome-wide approach for identification and characterisation of metabolite-inducible systems” (Nature Communications, 2020)
# Test system: BadR/P_H16_RS27200 cyclohexanecarboxylate biosensor (pEH159)
# Assay: relative induction of RFP reporter vs primary effector (background-corrected); higher = stronger activation of the biosensor
# Settings: inducer concentration 5 mM; 6 h; Cupriavidus necator H16; minimal medium + 0.4% gluconate
# Method: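 C. necator H16 strains, each carrying one of 21 transcription factor/inducible promoter–mRFP biosensor plasmids, were grown in minimal medium in 96-well plates (robotic platform). Each was exposed to 46 structurally or metabolically related compounds at 5 mM at 30 °C. OD-normalised RFP fluorescence was read 6 h later and expressed as relative induction (%) = 100 × (FL compound − FL uninduced)/(FL primary inducer − FL uninduced); mean of n=4.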
# 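Further: RFP excited at 585 nm with emission read at 620 nm, culture medium blanks subtracted from fluorescence and absorbance prior to normalisation.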
row,SMILES,relative induction of RFP reporter [%]
1,NCC(=O)O [glycine],-0.419
2,O=C(O)C1CCCC1 [cyclopentane-1-carboxylate],10.9
3,C[C@H](N)C(=O)O [L-alanine],-0.206
4,O=C(O)/C=C/C(=O)O [fumarate],-0.161
5,C[C@@H](O)C(=O)O [D-lactate],-0.262
6,O=C(O)c1cccnc1 [nicotinate],-0.229
7,O=C(O)CC(=O)C(=O)O [oxaloacetate],-0.113
8,"NCC(N)C(=O)O (stereo not given) [2,3-diaminopropanoate]",-0.224
9,Cn1c(=O)c2c(ncn2C)n(C)c1=O [caffeine],-0.151
10,Oc1ccccc1O [catechol],1.99
11,CC(=O)CCC(=O)O [levulinic acid],0.15
12,O=C(O)c1cc(=O)c2ccccc2[nH]1 [kynurenate],-0.549
13,O=C(O)C1=C[C@@H](O)[C@@H](O)[C@H](O)C1 [shikimate],0.552
14,O=C(O)CC(CC(=O)O)C(=O)O [tricarballylate],-0.288
15,Oc1ccccc1 [phenol],-0.423
16,O=C(O)[C@@H](O)[C@@H](O)[C@H](O)[C@@H](O)C(=O)O [glucarate],-0.576
17,O=S(=O)(O)CCO [isethionate],0.494
18,O=CC(=O)O [glyoxylate],-0.137
19,NCCS(=O)(=O)O [taurine],-0.635
20,CC(N)CC(=O)O (stereo not given) [3-aminobutanoate],-0.361

row,SMILES,relative induction of RFP reporter [%]
1,O=C(O)C1=CCCCC1 [cyclohexene-1-carboxylate],80.5
2,O=C(O)CNC(=O)c1ccccc1 [N-benzoylglycine],-0.675
3,O=C(O)C[C@H](O)C(=O)O [L-malate],-0.0424
4,Cn1cnc2c1c(=O)[nH]c(=O)n2C [theobromine],0.638
5,O=C(O)C(O)c1ccccc1 (stereo not given) [mandelic acid],0.747
6,Oc1ccc(O)cc1 [hydroquinone],4.02
7,"O=C(O)c1c(O)cccc1O [2,6-dihydroxybenzoate]",0.241
8,"NC(C(=O)O)c1ccccc1 (racemic) [D,L-2-phenylglycine]",-0.673
9,CCCC(=O)O [butyric acid],0.491
10,CCC(=O)O [propanoate],-0.236
11,O=C(O)C(O)C(=O)O [tartronic acid],-0.292
12,N[C@@H](CC(=O)O)C(=O)O [L-aspartate],-0.282
13,NC(=O)CC[C@H](N)C(=O)O [L-glutamine],-0.359
14,O=c1[nH]cnc2nc[nH]c12 [hypoxanthine],-0.186
15,Oc1cccc(O)c1 [resorcinol],0.33
16,NCC(O)C(=O)O (stereo not given) [3-amino-2-hydroxypropanoate],0.0183
17,O=C(O)CCC(=O)O [succinate],-0.371
18,OC[C@@H](O)[C@@H](O)[C@H](O)[C@H](O)CO [D-mannitol],-0.47
19,O=c1cc[nH]c(=O)[nH]1 [uracil],-0.342
20,NCCc1ccc(O)c(O)c1 [dopamine],1.95
